According to ChEMBL document CHEMBL4808148, “HDAC6 screening dataset using tau-based substrate in an enzymatic assay yields selective inhibitors and activators” (2021):
Among all 5,600 compounds or so, about 390 (7%) showed an effect of 50% or more. Only a selection was taken, and strong results are over-represented in it overall.

biological target: T1, Protein deacetylase HDAC6 (Homo sapiens) (UniProt Q9UBN7); settings: at 10 µM
T1 sequence (whole entry): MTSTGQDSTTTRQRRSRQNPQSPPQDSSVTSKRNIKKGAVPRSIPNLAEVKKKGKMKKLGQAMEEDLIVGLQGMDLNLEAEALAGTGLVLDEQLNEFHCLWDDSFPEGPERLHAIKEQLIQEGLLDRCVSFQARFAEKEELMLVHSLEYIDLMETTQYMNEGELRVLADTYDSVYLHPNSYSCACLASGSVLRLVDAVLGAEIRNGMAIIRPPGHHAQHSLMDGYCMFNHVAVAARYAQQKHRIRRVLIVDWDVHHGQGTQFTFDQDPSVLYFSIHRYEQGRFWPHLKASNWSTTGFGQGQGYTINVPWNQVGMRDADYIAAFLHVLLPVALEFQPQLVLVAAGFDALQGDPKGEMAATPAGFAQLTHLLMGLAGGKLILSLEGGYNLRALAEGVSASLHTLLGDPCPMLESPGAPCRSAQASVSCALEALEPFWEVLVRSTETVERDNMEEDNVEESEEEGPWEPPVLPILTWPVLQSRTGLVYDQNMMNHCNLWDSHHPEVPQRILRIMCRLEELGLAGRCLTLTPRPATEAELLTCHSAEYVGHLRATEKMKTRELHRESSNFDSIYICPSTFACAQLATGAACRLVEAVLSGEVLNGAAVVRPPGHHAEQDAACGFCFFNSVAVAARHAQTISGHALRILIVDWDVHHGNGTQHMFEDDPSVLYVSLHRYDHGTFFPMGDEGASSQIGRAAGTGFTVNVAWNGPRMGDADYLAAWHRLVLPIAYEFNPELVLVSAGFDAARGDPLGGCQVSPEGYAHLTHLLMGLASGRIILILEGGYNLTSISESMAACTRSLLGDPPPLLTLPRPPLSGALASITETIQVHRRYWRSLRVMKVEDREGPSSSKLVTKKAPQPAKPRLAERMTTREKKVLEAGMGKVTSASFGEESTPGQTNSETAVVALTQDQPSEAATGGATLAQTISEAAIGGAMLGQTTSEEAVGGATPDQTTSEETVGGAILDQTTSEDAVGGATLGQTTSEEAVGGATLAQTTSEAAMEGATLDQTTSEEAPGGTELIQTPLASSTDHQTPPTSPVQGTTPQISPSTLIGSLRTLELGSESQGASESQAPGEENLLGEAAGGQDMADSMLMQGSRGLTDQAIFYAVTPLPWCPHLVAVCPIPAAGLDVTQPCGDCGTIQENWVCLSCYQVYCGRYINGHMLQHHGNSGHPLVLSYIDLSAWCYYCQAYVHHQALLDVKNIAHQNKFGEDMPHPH

| SMILES | inhibition [%] |
| --- | --- |
| FCc1ccc(OCCOc2ccc(Cl)cc2Cl)c(Cl)n1 | 61.7 |
| C[C@H]1CN(Cc2ccc(CC(=O)N3CCC(Nc4cccc(F)c4)CC3)cc2)CCN1 | 44.9 |
| COc1ccc2nc3c(c(N)c2c1)CCCC3 | 14.7 |
| O=C(NO)c1cnc(N2CCN(S(=O)(=O)c3ccc4ccccc4c3)CC2)nc1 | 102 |
| CCc1ccc(C2=CC(C)(C)Sc3ccc(C#Cc4ccc(C(=O)O)cc4)cc32)cc1 | 63 |
| CN[C@@H]1[C@H](O[C@H]2[C@H](O[C@H]3[C@H](O)[C@@H](O)[C@H](NC(=N)N)[C@@H](O)[C@@H]3NC(=N)N)O[C@@H](C)[C@]2(O)CO)O[C@@H](CO)[C@H](O)[C@H]1O | 8.93 |
| c1cc(-c2cnn3cc(-c4ccc(OCCN5CCCCC5)cc4)cnc23)ccn1 | 69.7 |
| Cc1cccc(NC(=O)N[C@@H]2N=C(c3ccccc3)c3ccccc3N(C)C2=O)c1 | 10.7 |
| O=C(O)C1CSCN1 (stereo unspecified) | 8.04 |
| CCS(=O)(=O)N(Cc1cccnc1)c1cccc(-c2ccc(C#N)cc2)c1 | 17 |
| CC(C)c1cccc2c1OC(C(C)C)C(=S)N2CC(=O)O (stereo unspecified) | 33 |
| CN1CC[C@@H](NC(=O)Nc2ccc(C#N)cc2)C[C@@H]1c1nc2ccccc2[nH]1 | -9.46 |
| NC(=S)N/N=C/c1ccncc1 | 22.9 |
| CCCCC(F)(F)[C@@]1(O)CC[C@H]2[C@@H](CC(=O)[C@@H]2CCCCCCC(=O)O)O1 | 26.8 |
| CC(=O)c1ccc2c(c1)N(CCCN(C)C)c1ccccc1S2 | 43.7 |
| O=C1N[C@H](C(=O)O)CS1 | 9.69 |
| O=C(O)CC(S)C(=O)O (stereo unspecified) | 18.6 |
| CCc1oc2ccccc2c1C(=O)c1ccc(OCC(=O)O)cc1 | -6.7 |
| O=C(O)c1cc(/N=N/c2ccc(O)c(C(=O)O)c2)ccc1O | 98.2 |
| CC(C1=C(CCN(C)C)Cc2ccccc21)c1ccccn1 (stereo unspecified) | -6.73 |
| C=CCN1CC[C@]23c4c5ccc(O)c4O[C@H]2[C@@H](OCCOCCOCCOCCOCCOCCOCCOC)CC[C@@]3(O)[C@H]1C5 | 3.73 |
| O=C(CCn1cnc2c(=O)[nH]cnc21)Nc1ccc(C(=O)O)cc1 | 11.5 |
| CC(=O)Oc1c(C)cccc1C(=O)O | 17 |

| SMILES | inhibition [%] |
| --- | --- |
| COc1ccc(C(=O)CCC(=O)O)c2ccccc12 | 0.61 |
| COc1ccc(N2CCOCC2)c2sc(NC(=O)N3CCC(C)(O)CC3)nc12 | 2.18 |
| O=C(Nc1ncc(SCCN2CCCC2)s1)[C@]1(c2ccc(S(=O)(=O)C3CC3)cc2)C[C@H]1C1CCCCC1 | -4.35 |
| CN1CCC2=C(C1)C(c1ccccc1)c1ccccc12 (stereo unspecified) | -8.99 |
| CN1C(=O)N(c2ccc(C#N)c(C(F)(F)F)c2)C(=O)[C@]1(CO)c1ccccc1 | 40.5 |
| C(=C\c1ccccc1)/CN1CCN(CCOC(c2ccccc2)c2ccccc2)CC1 | -6.12 |
| N=C(Nc1ccccc1)Nc1ccccc1 | 15.5 |
| O=S(=O)(O)c1ccc(O)cc1 | 4.16 |
| Cc1ccccc1N1CCN(S(=O)(=O)CC23CCC(C[C@@H]2NC(=O)[C@@H](N)CCS(C)(=O)=O)C3(C)C)CC1 (stereo partly specified) | 2.99 |
| COc1cc(O)c(C(=O)c2ccccc2)cc1S(=O)(=O)O | -4.32 |
| N=C(N)Nc1ccc(C(=O)Oc2ccc3cc(C(=N)N)ccc3c2)cc1 | 29.9 |
| O=S(=O)(c1ccccc1F)N1CCOc2c(N3CCNCC3)cccc21 | 3.08 |
| CC(C)(C)C#Cc1cc(N(C(=O)[C@H]2CC[C@H](C)CC2)[C@H]2CC[C@@H](O)CC2)c(C(=O)O)s1 | 26.8 |
| CCNC1=Nc2ccc(Cl)cc2C(C)(c2ccccc2)O1 (stereo unspecified) | 3.39 |
| [O-][n+]1ccccc1S | 22.8 |
| COc1cccc2c1C(=O)c1c(O)c3c(c(O)c1C2=O)C[C@@](O)(C(=O)CO)C[C@@H]3O[C@H]1C[C@H](N)[C@H](O[C@@H]2CCCCO2)[C@H](C)O1 | 92.2 |
| CN(C)CCN1C(=O)c2cccc3cc(NC(N)=O)cc(c23)C1=O | -8.72 |
| NC(=O)c1cc[n+](CC2=C(C(=O)[O-])N3C(=O)[C@@H](NC(=O)Cc4cccs4)[C@H]3SC2)cc1 | -9.58 |
| C[N+](C)(CF)CCO | 0.62 |
| CCOC(=O)Nc1ccc2c(c1)N(C(=O)CCN(CC)CC)c1ccccc1S2 | 14.5 |
| CCOc1cc2ncc(C#N)c(Nc3ccc(F)c(Cl)c3)c2cc1NC(=O)/C=C/CN(C)C | 36.7 |
| CSc1nc(N)cc(Oc2ccc(-c3nnc(Nc4cccc(C(F)(F)F)c4)[nH]3)cc2)n1 | 10.4 |
| CC1(O)C(O)C(CO)OC1n1ccc(N)nc1=O (stereo unspecified) | 50.8 |
